Shown is part of a subset that was picked to be rich in hits.
EZH2 inh = inhibitors of human EZH2/PRC2 methyltransferase; AID 651548; Q15910; 57,000 compounds, 0.35% hits; PRC2 H3K27 methylation, DELFIA TRF, 1 h; inhibition, % at 12.5 µM;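 active means mean inhibition of replicates at least 50% and every single replicate also reaching 50%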;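 further: dimethyl H3K27 on biotinylated H3 21-44 peptide detected by antibody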
Target sequence (Q15910 whole entry, looked up): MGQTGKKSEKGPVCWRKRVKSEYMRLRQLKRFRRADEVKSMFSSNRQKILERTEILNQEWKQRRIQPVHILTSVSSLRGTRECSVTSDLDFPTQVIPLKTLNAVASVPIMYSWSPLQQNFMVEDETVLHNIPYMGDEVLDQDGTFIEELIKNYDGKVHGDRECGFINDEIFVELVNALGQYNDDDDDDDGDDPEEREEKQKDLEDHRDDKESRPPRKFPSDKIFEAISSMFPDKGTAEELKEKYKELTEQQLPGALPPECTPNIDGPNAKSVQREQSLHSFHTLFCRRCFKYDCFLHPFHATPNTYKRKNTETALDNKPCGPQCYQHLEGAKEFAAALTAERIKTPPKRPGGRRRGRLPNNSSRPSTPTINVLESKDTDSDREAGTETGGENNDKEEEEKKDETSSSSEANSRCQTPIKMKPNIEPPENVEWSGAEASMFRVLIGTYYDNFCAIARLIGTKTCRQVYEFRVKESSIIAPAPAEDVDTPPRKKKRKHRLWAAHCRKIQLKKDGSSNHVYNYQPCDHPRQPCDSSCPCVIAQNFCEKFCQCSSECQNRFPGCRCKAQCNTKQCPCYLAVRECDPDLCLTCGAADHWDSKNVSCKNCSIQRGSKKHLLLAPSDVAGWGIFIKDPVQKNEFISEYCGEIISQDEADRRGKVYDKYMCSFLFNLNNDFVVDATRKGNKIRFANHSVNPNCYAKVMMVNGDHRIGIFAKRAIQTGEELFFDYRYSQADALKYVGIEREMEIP
Large screens that a line does not name were inactive.

COc1ccc([Si](C)(C)[C@@H]2[C@@H](CCO)O[C@]3(C(=O)N(C)c4c(Br)cc(C)cc43)[C@H]2C)cc1	EZH2 inh 51.6
COc1ccc(OCc2nc3ccccc3n2Cc2c(F)cccc2Cl)cc1	none
CO[C@H]1CN(C)C(=O)c2ccc(NS(=O)(=O)c3cn(C)cn3)cc2OC[C@@H](C)N(Cc2cccc(F)c2)C[C@H]1C	none
O=C(N[C@@H]1CC[C@@H](CCNC(=O)C2CCC2)O[C@H]1CO)c1ccncc1	none
C[C@@H](O)C#Cc1cnc2c(c1)C(=O)N([C@@H](C)CO)C[C@H](C)[C@H](CN(C)C(=O)CC1CC1)O2	none
O=C(C[C@H]1CC[C@H](NC(=O)C2CC2)[C@@H](CO)O1)Nc1nccs1	none
COc1cc(C2OCC3(OC4OC(CO)C(O)C(O)C4O)C(c4ccc(O)c(OC)c4)OCC23)ccc1O (stereo not given)	none
COC(=O)c1ccccc1NC(=O)CCSc1ccc(C)cc1	EZH2 inh 54
COc1ccc([Si](C)(C)[C@@H]2[C@@H](CCO)O[C@]3(C(=O)N(C)c4ccccc43)[C@H]2C)cc1	none
C[C@H]1CN([C@@H](C)CO)S(=O)(=O)c2ccc(C#CCN(C)C)cc2O[C@@H]1CN(C)S(C)(=O)=O	none
O=C(C[C@H]1CC[C@@H](NS(=O)(=O)c2ccccc2)[C@@H](CO)O1)NCCN1CCCCC1	none
C[C@H](O)C#Cc1cnc2c(c1)C(=O)N([C@H](C)CO)C[C@@H](C)[C@@H](CN(C)C(=O)Cc1ccncc1)O2	none
O=C(NO)c1cccc(C(=O)N/N=C/c2ccc3ccccc3c2)c1	none
COc1ccc(CCNS(=O)(=O)c2cc(C)ccc2OC)cc1	none
Cc1cccc(N=C2NC(=O)/C(=C/c3ccc(F)cc3)S2)c1C	none
CCCc1c(OCCCOc2ccc(OCC(=O)O)cc2)ccc(CC=O)c1O	EZH2 inh 55
CCN(CC)C(=O)c1sc(NC(=S)Nc2cnccn2)c(C(=O)OC)c1C	none
C[C@@H]1CN([C@@H](C)CO)S(=O)(=O)c2ccc(C#CCC3CCCC3)cc2O[C@H]1CN(C)Cc1cccc(C(=O)O)c1	EZH2 inh 62
COCCNC(=O)C[C@@H]1C[C@H]2c3cc(NC(=O)CN(C)C)ccc3O[C@H]2[C@@H](CO)O1	none
COc1ccc([Si](C)(C)[C@H]2[C@H](CCn3cc([C@H](O)c4ccccc4)nn3)O[C@@]3(C(=O)N(C)c4c(Br)cc(C)cc43)[C@@H]2C)cc1	none
C[C@@H]1CCCCO[C@@H](CN(C)C)[C@H](C)CN([C@@H](C)CO)C(=O)c2cc(NC(=O)Nc3ccccc3)ccc2O1	none
O=C(CNS(=O)(=O)c1cc(Cl)ccc1Cl)Nc1ccc(Br)cc1F	none
COc1ccc([Si](C)(C)[C@@H]2[C@@H](CCO)O[C@]3(C(=O)N(Cc4ccc(NC(C)=O)cc4)c4ccccc43)[C@H]2C)cc1	none
COc1ccc([Si](C)(C)[C@@H]2[C@@H](CCO)O[C@]3(C(=O)N(c4ccccc4)c4ccccc43)[C@H]2C)cc1	EZH2 inh 50.7
C=C1CC(O)C2C(=C)C(=O)OC2C2C(=C)C(OC3OC(CO)C(O)C(OC(=O)/C=C/c4ccc(O)c(O)c4)C3O)CC12 (stereo not given)	EZH2 inh 76.3
COc1ccc2cc(CCC(C)=O)ccc2c1	none
CO[C@H](CN(C)S(=O)(=O)c1ccc(C)cc1)[C@H](C)CN(Cc1ccccc1Cl)[C@@H](C)CO	none
CN(C)c1cc(C(F)(F)F)nc2cc(C(C)(C)C)nn12	none
CN(C)C(=O)C[C@H]1CC[C@@H](NC(=O)C2CC2)[C@H](CO)O1	none
O=C1O[C@H](c2ccccc2)[C@H](c2ccccc2)N2[C@H]1[C@@H](C(=O)O)[C@]1(C(=O)Nc3ccc(C#CC4(O)CCCCCC4)cc31)[C@H]2c1ccccc1OCCO	EZH2 inh 60.3
O[C@@H]1[C@@H](O)[C@H](OC/C=C/c2ccccc2)O[C@H](CO[C@@H]2OC[C@H](O)[C@H](O)[C@H]2O)[C@H]1O	EZH2 inh 90
CCOC(=O)Cc1nc(OCC(=O)c2ccc(F)cc2)cs1	none
O=C(N[C@@H]1CC[C@H](CCNS(=O)(=O)c2ccccc2Cl)O[C@H]1CO)c1ccccc1	none
COc1ccc([Si](C)(C)[C@@H]2[C@@H](CCn3cc([C@H](O)c4ccccc4)nn3)O[C@]3(C(=O)N(c4ccccc4)c4ccccc43)[C@H]2C)cc1	none
C[C@@H]1CN([C@@H](C)CO)C(=O)Cc2cc(NC(=O)C3CC3)ccc2O[C@@H]1CN(C)Cc1ccccc1	none
C/C=C1/[C@H](O[C@@H]2O[C@H](CO)[C@@H](O)[C@H](O)[C@H]2O)OC=C(C(=O)OC)[C@H]1CC(=O)OCCc1ccc(OC(=O)C[C@@H]2C(C(=O)OC)=CO[C@@H](O[C@@H]3O[C@H](CO)[C@@H](O)[C@H](O)[C@H]3O)/C2=C/C)cc1	EZH2 inh 61
C[C@@H]1O[C@@H](OCC2OC(OC3C(OC4C(Oc5c(-c6ccc(O)c(O)c6)oc6cc(O)cc(O)c6c5=O)OC(CO)C(O)C4O)OC(CO)C(O)C3O)C(O)C(O)C2O)[C@H](O)[C@H](O)[C@H]1O (stereo not given in full)	none
C[C@H]1CN([C@@H](C)CO)S(=O)(=O)c2ccc(/C=C/c3ccccc3)cc2O[C@@H]1CN(C)Cc1ccc(C(=O)O)cc1	EZH2 inh 53
COC(=O)c1ccc(NC(=O)CSc2nnc(-c3cccnc3)n2-c2ccccc2)cc1	none
C[C@H](CO)N1C[C@H](C)[C@H](CN(C)Cc2ccccc2)Oc2ncc(C3=CCCCC3)cc2C1=O	none
CCC(=O)N(C)C[C@@H]1Oc2cc(-c3ccc(C)cc3)ccc2S(=O)(=O)N([C@@H](C)CO)C[C@@H]1C	none
CO[C@@H](CN(C)S(=O)(=O)c1ccc(C)cc1)[C@@H](C)CN(Cc1ccccc1Cl)[C@H](C)CO	EZH2 inh 51
C[C@H]1CN([C@@H](C)CO)S(=O)(=O)c2ccc(-c3ccccc3)cc2O[C@@H]1CN(C)C(=O)c1ccccc1F	none
CC(C)NC(=O)N(C)C[C@@H]1OCCCC[C@H](C)Oc2ccc(N(C)C)cc2C(=O)N([C@@H](C)CO)C[C@H]1C	none
COc1ccc(S(=O)(=O)N(C)C[C@H]2Oc3c(cccc3N(C)C)C(=O)N([C@@H](C)CO)C[C@H]2C)cc1	none
O=C(C[C@@H]1C=C[C@@H](NC(=O)NC2CCCC2)[C@H](CO)O1)NCc1ccc(F)cc1	none
COC(=O)c1ccccc1NC(=O)Cn1c(C)ccc1C	none
CO[C@@H]1CN(C)C(=O)c2ccc(NS(=O)(=O)c3cccc(F)c3)cc2OC[C@@H](C)N(Cc2cc(F)ccc2F)C[C@@H]1C	none
O=C(C[C@@H]1C[C@@H]2c3cc(NC(=O)c4cccnc4)ccc3O[C@@H]2[C@@H](CO)O1)NCCN1CCCCC1	none
CN(C)C(=O)c1cc2c(c(-c3cccc(C4=CCCC4)c3)n1)[C@H](CCO)N([S@@](=O)C(C)(C)C)C2	none
O=C(NCC[C@@H]1CC[C@H](NS(=O)(=O)c2cccc(F)c2)[C@H](CO)O1)C1CCOCC1	none
NC(=O)c1c(NC(=O)CCSc2nc(-c3ccco3)cc(C(F)(F)F)n2)sc2c1CCCC2	none
C[C@H]1CN([C@@H](C)CO)S(=O)(=O)c2ccc(C3=CCCC3)cc2O[C@@H]1CN(C)C(=O)C1CC1	none
